Data on 53 compounds can be found in paper PMC4336329 (PLoS ONE, 2015).

Each structure is given as a SMILES string. Among all 310,000 compounds or so, about 14,000 (4.5%) showed an effect of 50% or more. Effects have a minus sign here. The list comes from a sample in which strong results are over-represented; it also holds similar structures and randomly drawn compounds.
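Note: peak tail current of the secondary pulse compared with the same well before compound.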

The assay deals with human ether-à-go-go-related gene (hERG) potassium channel (human, UniProt Q12809). Kind of assay: primary screen, population patch clamp on CHO cells stably expressing hERG; higher = less effect of the substance.
Sequence of human ether-à-go-go-related gene (hERG) potassium channel (Q12809 whole entry, looked up): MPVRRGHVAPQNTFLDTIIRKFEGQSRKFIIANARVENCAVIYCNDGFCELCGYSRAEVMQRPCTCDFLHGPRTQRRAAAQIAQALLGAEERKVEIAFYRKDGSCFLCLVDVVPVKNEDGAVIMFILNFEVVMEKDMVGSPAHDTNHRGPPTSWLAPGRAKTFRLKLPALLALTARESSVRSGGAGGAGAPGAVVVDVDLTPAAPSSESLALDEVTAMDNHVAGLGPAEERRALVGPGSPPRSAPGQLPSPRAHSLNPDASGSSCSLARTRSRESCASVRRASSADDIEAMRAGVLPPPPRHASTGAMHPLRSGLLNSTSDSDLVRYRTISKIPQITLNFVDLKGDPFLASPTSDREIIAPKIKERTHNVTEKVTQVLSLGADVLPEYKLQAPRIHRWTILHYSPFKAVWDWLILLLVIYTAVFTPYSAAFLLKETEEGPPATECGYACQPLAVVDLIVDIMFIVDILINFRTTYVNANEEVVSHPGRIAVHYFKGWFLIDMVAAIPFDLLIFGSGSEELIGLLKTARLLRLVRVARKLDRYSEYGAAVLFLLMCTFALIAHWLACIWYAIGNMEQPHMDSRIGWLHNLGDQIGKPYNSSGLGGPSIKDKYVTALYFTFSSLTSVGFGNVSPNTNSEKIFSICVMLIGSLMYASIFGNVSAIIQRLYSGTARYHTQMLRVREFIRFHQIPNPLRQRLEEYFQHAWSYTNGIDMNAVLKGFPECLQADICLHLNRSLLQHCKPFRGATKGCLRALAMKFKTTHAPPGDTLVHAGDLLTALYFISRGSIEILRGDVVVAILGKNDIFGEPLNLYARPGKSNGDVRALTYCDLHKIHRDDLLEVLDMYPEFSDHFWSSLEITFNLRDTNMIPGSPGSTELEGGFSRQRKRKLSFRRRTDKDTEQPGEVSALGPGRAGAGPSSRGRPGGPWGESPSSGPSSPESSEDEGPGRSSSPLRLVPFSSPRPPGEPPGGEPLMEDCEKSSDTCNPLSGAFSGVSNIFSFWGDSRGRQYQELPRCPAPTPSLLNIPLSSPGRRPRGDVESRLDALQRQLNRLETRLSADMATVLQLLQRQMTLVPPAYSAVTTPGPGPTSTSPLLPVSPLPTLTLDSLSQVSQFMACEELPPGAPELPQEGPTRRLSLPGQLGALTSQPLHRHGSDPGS
In the case of `COc1ccccc1-c1nnc2sc(COc3ccc(Cl)cc3)nn12`, the “hERG current change (%, negative = inhibition) at 10uM” value worked out at -37.8%.

In the case of `Cn1c(CCN2CCN(c3ccccn3)CC2)nc2cc(NC(=O)COc3ccc(Cl)cc3)ccc21`, the “hERG current change (%, negative = inhibition) at 10uM” value is -22.7%. On to `COc1ccc(C)cc1Nc1n[n+](-c2ccccc2)c(-c2cc(OC)c(OC)cc2Br)s1.[Cl-]`, for which the “hERG current change (%, negative = inhibition) at 10uM” value is -48.9%. In the case of `CCOc1ccc(NS(=O)(=O)c2ccc(C(=O)NC3CCN(Cc4ccccc4)CC3)cc2)cc1` it was 3.07%; in that of `Cc1ccc(S(=O)(=O)CCC(=O)OCC(=O)N2c3ccccc3NC(=O)C2(C)C)cc1`, 14%; in that of `Clc1cccc(CN2CCc3c([nH]c4ccccc34)C2)c1Cl`, -8.21%. In the case of `C=CCn1c(COc2cccc3cccnc23)nnc1SCC(=O)O` it was 12.7%. In the case of `CC(Sc1ccccc1)C(=O)N1CCN(S(=O)(=O)c2ccccc2)CC1` (centres unmarked) it was -8.83%; in that of `CC(C)Oc1ccc(C(CCNCc2ccc(O)cc2)c2ccccc2)cc1` (centres unmarked), -58.7%. With `O=C(CN1CCC(c2nc3ccccc3s2)CC1)NCc1ccccc1`, the “hERG current change (%, negative = inhibition) at 10uM” value is on record as -67.5%.

Regarding `Cc1ccc(NC(=O)CN(C)Cc2cc(=O)n3ccsc3n2)cc1`, the “hERG current change (%, negative = inhibition) at 10uM” value is -7.66%. Then `Cc1cc(C(C)(C)C)ccc1OCCOCCN1CCCC1`, with -44.5%; and `COc1ccc(/C=N/NC(=O)CNc2ccc(Br)cc2)c(C(=O)O)c1OC`, with 13.9%; and `O=C(CN1C(=O)S/C(=C\c2ccc(Cl)cc2)C1=O)NCCCn1ccnc1`, with -68.2%.

Turning to `Cc1ccc(C(CNC(=O)c2ccco2)N2CCN(C)CC2)cc1` (centres unmarked), the “hERG current change (%, negative = inhibition) at 10uM” value was -11.1%. Then `CCOc1ccc(C2Nc3ccccc3NC3=C2C(=O)CC(C)(C)C3)cc1OC` (centres unmarked), with 15.6%; and `Cc1ccc(C(=O)Nc2ccccc2SCC2CSc3nc4ccccc4c(=O)n32)cc1` (centres unmarked), with -68.4%. Consider `Cc1cccc(Oc2ncc(-c3ccc(Cl)cc3)cn2)c1`, for which the “hERG current change (%, negative = inhibition) at 10uM” value was 5.22%.

Turning to `COc1ccc(C(=O)/C=C/NCc2ccc(C)cc2)cc1`, the “hERG current change (%, negative = inhibition) at 10uM” value is -17.2%. In the case of `O=C(Nc1nc2ccccc2[nH]1)c1cccc(S(=O)(=O)N2CCOCC2)c1` it was -8.91%; in that of `O=C(Cc1ccccc1)N/N=C/c1ccc(OCC(=O)Nc2ccccc2)cc1`, -14.2%. Consider `COCCNc1nc2c(c(=O)n(Cc3ccccc3F)c(=O)n2C)n1C`, for which the “hERG current change (%, negative = inhibition) at 10uM” value came to -15.8%. With `CN(Cc1ccccc1)C(=O)Nc1ccccc1`, the “hERG current change (%, negative = inhibition) at 10uM” value was 7.49%. Then `CCCc1[nH]nc2c1C(Cc1ccccc1)C(C#N)=C(N)O2` (centres unmarked), with 0.432%; and `CC1(C)CC(=O)C(C=NCC(N)=O)=C(O)C1`, with -19.5%. As for `CN(C)C(=O)Oc1ccc(OCc2n(C)c3ccccc3[n+]2C)cc1.[Cl-]`, the “hERG current change (%, negative = inhibition) at 10uM” value is given as 5.79%. Then `CSc1c(CC(=O)Nc2ccccc2Cl)n(Cc2ccccc2)c2ccccc12`, with 8.86%. Consider `Cc1cc(NC(=O)CN2CCC(n3nnc4cc(C(F)(F)F)ccc43)CC2)no1`, for which the “hERG current change (%, negative = inhibition) at 10uM” value is -50%.

For `CC(=O)c1ccc2noc(-c3cccc(F)c3)c2c1`, the “hERG current change (%, negative = inhibition) at 10uM” value worked out at 2.79%. Consider `CCC(=O)Nc1ccc2c(c1)nc(CCN1CCN(c3ccccn3)CC1)n2C`, for which the “hERG current change (%, negative = inhibition) at 10uM” value came out at -18.3%. Then `O=C(CCCCl)Nc1nc(-c2ccc3c(c2)OCCO3)cs1`, with 9.6%.

For the compound `O=C(CN1CCN(c2ccc(Cl)cc2)CC1)Nc1cccc(F)c1`, the “hERG current change (%, negative = inhibition) at 10uM” value is on record as -3.54%. Then `CCn1c(-c2ccccc2)c[nH]c1=S`, with 15.4%.

Take `COc1ccc(C(=O)NCC(=O)OCC(=O)N2N=C(c3ccc(Cl)cc3)CC2c2ccco2)cc1OC` (centres unmarked): the “hERG current change (%, negative = inhibition) at 10uM” value is -5.57%. For the compound `O=C(NCCN1CCN(C(=O)c2ccc(F)cc2)CC1)C(=O)NCc1ccccc1`, the “hERG current change (%, negative = inhibition) at 10uM” value was -73.9%. Turning to `CC1CC(c2ccccc2)n2nc(NC(=O)c3ccco3)nc2N1` (centres unmarked), the “hERG current change (%, negative = inhibition) at 10uM” value is recorded as 24.6%. In the case of `O=C(CN1C(=O)NC2(CCCCCC2)C1=O)N1CCN(S(=O)(=O)c2ccc(Cl)cc2)CC1`, the “hERG current change (%, negative = inhibition) at 10uM” value is on record as -23.9%. `O=C(NNC(=S)NC(=O)c1ccccc1[N+](=O)[O-])c1ccccc1[N+](=O)[O-]`: the “hERG current change (%, negative = inhibition) at 10uM” value stood at 15.1%. As to `Br.O=C(CN1C2=NCCCN2c2ccccc21)c1cccc(Br)c1`, the “hERG current change (%, negative = inhibition) at 10uM” value is -71%. In the case of `CC(Cc1ccccc1)NC(=O)/C=C/c1ccc([N+](=O)[O-])cc1` (centres unmarked) it was -51.7%; in that of `CCN1CCN(c2ccc(S(=O)(=O)N3CCOCC3)cc2NC(=O)/C=C/c2ccc(C)cc2)CC1`, -46%.

In the case of `Cc1ccc(-n2nc(C)c3c(C)c(CCC(=O)NCCCOC(C)C)c(C)nc32)cc1`, the “hERG current change (%, negative = inhibition) at 10uM” value is given as -53.1%. Then `O=C(NCc1ccccc1CN1CCCC1)c1cc2cc(Cl)ccc2o1`, with -74.6%. Then `Cc1cccc(COc2ccc(/C=C3/C(=O)N(C)C(=S)N3C)cc2)c1`, with 15.7%; and `COc1cccc(CNC(=O)CN2C(=O)COc3ccc(S(=O)(=O)N4CCCCCC4)cc32)c1`, with 24.8%. For the compound `N#Cc1c(N)c(C(=O)c2ccccc2)n2ccccc12`, the “hERG current change (%, negative = inhibition) at 10uM” value is 10.7%. In the case of `NC(=O)c1ccc(SCC(=O)OCC(=O)N2CCN(C(=O)c3ccco3)CC2)c([N+](=O)[O-])c1` it was 23.3%; in that of `CCOC(=O)c1cnn(CCOC(=O)C(C)(C)C)c1NC(=O)C(C)(C)C`, 12.8%.

On to `COC(=O)c1ccccc1NC(=O)C1CCN(S(C)(=O)=O)CC1`, for which the “hERG current change (%, negative = inhibition) at 10uM” value is on record as 1.04%. As for `c1ccc(-c2cc(N3CCOCC3)nc(-c3ccccc3)n2)cc1`, the “hERG current change (%, negative = inhibition) at 10uM” value is -5.46%. In the case of `CCCCC1=NN(C(=O)c2ccncc2)C(O)(C(F)(F)F)C1` (centres unmarked) it was 23.1%; in that of `COc1cccc(CN2CC(C(=O)N3CCCCCCC3)CCC2=O)c1` (centres unmarked), -2.24%. As for `CCN(CC(=O)Nc1ccc(NC(C)=O)cc1)C(=O)c1oc2ccccc2c1C`, the “hERG current change (%, negative = inhibition) at 10uM” value is -20.2%.
